The source made the active and inactive calls. Rule for the calls: active = hit-call score of the fitted dose curve at least 0.9, where 1 is the maximum; inactive = score below 0.9.
How the values were obtained:
[1] = ATG_CRE_CIS: Attagene CIS-FACTORIAL HepG2 Assay for human cAMP Responsive Element (CRE) binding protein 3 (AID 2282926); conditions: HepG2 CRE cis-reporter, Attagene multiplexed mRNA; actives raise or lower the signal
How it was run: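 Readout: fluorescently labelled reporter transcripts resolved by capillary electrophoresis after RT-PCR, taken 24 h post-dosing in transfected HepG2. Endogenous transcription factor activity drives each cis-element reporter; gain or loss of signal fitted relative to DMSO control.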

[2] = molecular target: CCAAT/enhancer-binding protein beta (Homo sapiens) (UniProt P17676); test: ATG_C_EBP_CIS: Attagene CIS-FACTORIAL HepG2 Assay for human CCAAT/Enhancer Binding Protein (C/EBP) beta (AID 2282927); conditions: HepG2 Attagene cis-factorial transcription factor reporter; actives raise or lower the signal
How it was run: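 RT-PCR/capillary electrophoresis fluorescence of reporter mRNA, 24 h post-dose, in HepG2 cells carrying transfected cis-promoter reporter units. Bidirectional curve fitting against DMSO baseline captures gain or loss of signal.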

[3] = ATG_CMV_CIS: Attagene CIS-FACTORIAL HepG2 Assay for human CMV (Internal Marker) (AID 2282928); conditions: HepG2 CMV promoter reporter, transcription factor profiling; actives raise or lower the signal;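 note: endpoint acts as a background internal control marker rather than a target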
How it was run: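 Bidirectional fits against DMSO are applied to reporter mRNA, read by RT-PCR with capillary electrophoresis, from HepG2 cells exposed 24 h. The endpoint serves as an internal CMV background marker within the cis-factorial reporter panel.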

[4] = ATG_DR4_LXR_CIS: Attagene CIS-FACTORIAL HepG2 Assay for human Liver X Receptor (LXR), DR4 submotif (AID 2282929); conditions: HepG2 Attagene DR4 cis-reporter, mRNA transcription; actives raise or lower the signal
How it was run: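 HepG2 cells transiently transfected with cis-promoter-driven multiplexed reporter units (DR4 element) were dosed for 24 h. Reporter mRNA was quantified by RT-PCR, fluorescent primer extension, HpaI digestion and capillary electrophoresis; bidirectional fitting versus DMSO baseline.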

[5] = molecular target: Aryl hydrocarbon receptor (Homo sapiens) (UniProt P35869); test: ATG_Ahr_CIS: Attagene CIS-FACTORIAL HepG2 Assay for human Aryl Hydrocarbon Receptor (Ahr) (AID 2282930); conditions: HepG2 AhR cis-factorial reporter transcription; actives raise or lower the signal
How it was run: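 HepG2 cells transiently transfected with cis-element-driven multiplexed reporter transcription units; endogenous transcription factor activity measured as reporter mRNA 24 h after dosing. RT-PCR, 6-FAM labelling, HpaI digestion, capillary electrophoresis; bidirectional fitting versus DMSO baseline.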

[6] = ATG_AP_1_CIS: Attagene CIS-FACTORIAL HepG2 Assay for human Activator Protein 1 (AP-1) (AID 2282931); conditions: HepG2 Attagene cis-factorial AP-1 reporter mRNA; actives raise or lower the signal
How it was run: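 HepG2 cells transiently transfected with cis-element-driven multiplex reporter units; 24 h compound exposure. Reporter mRNA quantified by RT-PCR, FAM-labelled fragments resolved by capillary electrophoresis; bidirectional fit versus DMSO baseline.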

[7] = ATG_AP_2_CIS: Attagene CIS-FACTORIAL HepG2 Assay for human Activator Protein 2 (AP-2) (AID 2282932); conditions: HepG2 AP-2 cis-reporter, Attagene transcription factor profiling; actives raise or lower the signal
How it was run: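 Cells (HepG2) transfected with promoter-driven reporter constructs, treated 24 h. Total RNA reverse-transcribed, reporter cDNA PCR-amplified, FAM-labelled by primer extension, digested, resolved by capillary electrophoresis. Activity fitted both directions versus DMSO.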

[8] = ATG_BRE_CIS: Attagene CIS-FACTORIAL HepG2 Assay for human Bone Morphogenetic Protein (BMP) Response Element (BRE) (AID 2282933); conditions: HepG2 BMP response element reporter, Attagene transcription factor profiling; actives raise or lower the signal
How it was run: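 Read-out: reporter mRNA induction quantified by RT-PCR and capillary electrophoresis after 24 h chemical exposure of transfected HepG2 cells. Endogenous factor activity on the BMP response element; gain or loss fitted against DMSO baseline.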

[9] = molecular target: Retinoic acid receptor alpha (Homo sapiens) (UniProt P10276); test: ATG_DR5_RAR_CIS: Attagene CIS-FACTORIAL HepG2 Assay for human Retinoic Acid Receptor Alpha (RARE), DR5 submotif (AID 2282934); conditions: HepG2 Attagene cis-factorial RARE DR5 reporter, mRNA; actives raise or lower the signal
How it was run: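 HepG2 cells transiently transfected with multiplexed reporter units under cis (DR5 RARE) promoters, so endogenous transcription factor activity is measured. After 24 h compound exposure, reporter mRNA is quantified by RT-PCR with fluorescent labelling and capillary electrophoresis; bidirectional fitting versus DMSO.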

[10] = molecular target: Transcription factor E2F1 (Homo sapiens) (UniProt Q01094); test: ATG_E2F_CIS: Attagene CIS-FACTORIAL HepG2 Assay for human E2F Transcription Factor 1 (AID 2282935); conditions: HepG2 Attagene cis-reporter, E2F reporter RNA transcripts; actives raise or lower the signal
How it was run: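 First, HepG2 cells were transfected with reporter transcription units. Next, they were dosed for 24 h. Then RNA was isolated, converted to cDNA, PCR-amplified, FAM-labeled, HpaI-digested and analyzed by capillary electrophoresis.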

[11] = ATG_E_Box_CIS: Attagene CIS-FACTORIAL HepG2 Assay for human Enhancer Box (E-box) (AID 2282936); conditions: HepG2 E-box cis-reporter transcription, actives raise or lower the signal
How it was run: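 Endogenous transcription factor activity was sensed in human HepG2 liver cells through transfected cis-promoter reporter units. After 24 h of dosing, total RNA was reverse-transcribed and reporter cDNA resolved by capillary electrophoresis.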

[12] = ATG_M_61_CIS: Attagene CIS-FACTORIAL HepG2 Assay for M61 Transcription Factor (Internal Marker) (AID 2282937); conditions: HepG2 Attagene CIS-FACTORIAL M61 internal marker reporter; actives raise or lower the signal
How it was run: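 HepG2 cells transiently transfected with cis-element-driven multiple reporter transcription units, dosed for 24 h. Reporter mRNA measured by RT-PCR, 6-FAM primer-extension labelling, HpaI digestion and capillary electrophoresis; bidirectional fit versus DMSO baseline.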

[13] = ATG_EGR_CIS: Attagene CIS-FACTORIAL HepG2 Assay for human Early Growth Response 1 (EGR1) (AID 2282938); conditions: HepG2 Attagene CIS-FACTORIAL EGR reporter mRNA; actives raise or lower the signal
How it was run: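 HepG2 cells transiently transfected with cis-promoter-driven multiplexed reporter transcription units; reporter mRNA measured 24 h after compound dosing by RT-PCR, 6-FAM primer extension, HpaI digestion and capillary electrophoresis. Bidirectional fit versus DMSO baseline.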

[14] = ATG_M_19_CIS: Attagene CIS-FACTORIAL HepG2 Assay for M19 Transcription Factor (Internal Marker) (AID 2282939); conditions: HepG2 Attagene CIS-FACTORIAL M19 internal marker reporter; actives raise or lower the signal
How it was run: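 Readout: fluorescent reporter-transcript fragments by capillary electrophoresis after RT-PCR. Human HepG2 liver cells carried transfected MRTU constructs reporting endogenous transcription-factor activity; exposure 24 h. Gain or loss of signal fitted relative to DMSO.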

[15] = ATG_Ets_CIS: Attagene CIS-FACTORIAL HepG2 Assay for human Erythroblast Transformation Specific (ETS) (AID 2282941); conditions: HepG2 ETS cis-reporter transcription, actives raise or lower the signal
How it was run: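 Endogenous transcription factor activity read as reporter mRNA via RT-PCR and capillary electrophoresis, with gain or loss fitted bidirectionally against DMSO. Human HepG2 liver cells, transiently transfected CIS reporter constructs, 24 h exposure.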

[16] = molecular target: Hepatocyte nuclear factor 3-beta (Homo sapiens) (UniProt Q9Y261); test: ATG_FoxA2_CIS: Attagene CIS-FACTORIAL HepG2 Assay for human Forkhead box A2 (FOXA2) (AID 2282942); conditions: HepG2 cis-reporter transcription factor activity, 24 h; actives raise or lower the signal
How it was run: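 HepG2 cells transiently transfected with multiple cis-regulated reporter transcription units, dosed for 24 h. Reporter mRNA measured by RT-PCR, 6-FAM labelling, HpaI digestion and capillary electrophoresis; bidirectional fitting against DMSO baseline.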

[17] = ATG_GLI_CIS: Attagene CIS-FACTORIAL HepG2 Assay for human Zinc Finger Protein GLI1 (AID 2282945); conditions: HepG2, Attagene cis-factorial reporter mRNA, GLI element; actives raise or lower the signal
How it was run: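 HepG2 cells transiently transfected with cis-promoter multiplexed reporter units report endogenous transcription factor activity. After 24 h chemical exposure, reporter mRNA was quantified by RT-PCR, 6-FAM labelling, HpaI digestion and capillary electrophoresis, with bidirectional fitting against DMSO.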

[18] = ATG_FoxO_CIS: Attagene CIS-FACTORIAL HepG2 Assay for human Forkhead box O (FoxO) (AID 2282943); conditions: HepG2 Attagene cis-reporter, FoxO element, mRNA; actives raise or lower the signal
How it was run: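 HepG2 cells transiently transfected with cis-promoter-driven multiple reporter transcription units; 24 h after chemical dosing, reporter mRNA quantified by RT-PCR, fluorescent primer extension, HpaI digestion and capillary electrophoresis. Bidirectional fitting versus DMSO baseline.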

[19] = ATG_GATA_CIS: Attagene CIS-FACTORIAL HepG2 Assay for human GATA Binding Protein (AID 2282944); conditions: HepG2 GATA cis-element reporter, Attagene multiplex mRNA; actives raise or lower the signal
How it was run: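 Read-out: fluorescent reporter mRNA fragments resolved by capillary electrophoresis after RT-PCR. Human liver HepG2 cells carried transiently transfected cis-regulated reporter constructs; chemicals incubated 24 h; gain or loss of signal fitted relative to DMSO.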

[20] = ATG_ERE_CIS: Attagene CIS-FACTORIAL HepG2 Assay for Estrogen Response Element (ERE) (AID 2282940); conditions: HepG2 ERE cis-reporter, Attagene RNA transcript; actives raise or lower the signal
How it was run: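 Readout: reporter mRNA induction by RT-PCR, FAM-labelled primer extension, HpaI digestion and capillary electrophoresis, 24 h after dosing transfected HepG2 cells. Endogenous transcription factors act on cis-element-regulated reporters. Gain or loss fitted against DMSO.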

Measured: AC50

Sequence of Transcription factor E2F1 (Homo sapiens) (Q01094 whole entry, looked up): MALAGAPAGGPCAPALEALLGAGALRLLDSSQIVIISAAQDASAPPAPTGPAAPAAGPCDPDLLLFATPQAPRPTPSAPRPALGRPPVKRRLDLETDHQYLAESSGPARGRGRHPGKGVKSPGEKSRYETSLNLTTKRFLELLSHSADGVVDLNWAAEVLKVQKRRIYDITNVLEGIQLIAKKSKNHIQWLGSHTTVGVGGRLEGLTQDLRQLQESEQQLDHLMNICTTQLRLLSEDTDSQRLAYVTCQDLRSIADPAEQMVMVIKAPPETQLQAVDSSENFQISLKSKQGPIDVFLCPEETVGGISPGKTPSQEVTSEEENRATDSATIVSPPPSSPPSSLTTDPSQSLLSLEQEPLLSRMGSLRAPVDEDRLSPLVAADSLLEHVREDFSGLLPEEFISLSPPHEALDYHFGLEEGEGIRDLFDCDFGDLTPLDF
Sequence of Aryl hydrocarbon receptor (Homo sapiens) (P35869 whole entry, looked up): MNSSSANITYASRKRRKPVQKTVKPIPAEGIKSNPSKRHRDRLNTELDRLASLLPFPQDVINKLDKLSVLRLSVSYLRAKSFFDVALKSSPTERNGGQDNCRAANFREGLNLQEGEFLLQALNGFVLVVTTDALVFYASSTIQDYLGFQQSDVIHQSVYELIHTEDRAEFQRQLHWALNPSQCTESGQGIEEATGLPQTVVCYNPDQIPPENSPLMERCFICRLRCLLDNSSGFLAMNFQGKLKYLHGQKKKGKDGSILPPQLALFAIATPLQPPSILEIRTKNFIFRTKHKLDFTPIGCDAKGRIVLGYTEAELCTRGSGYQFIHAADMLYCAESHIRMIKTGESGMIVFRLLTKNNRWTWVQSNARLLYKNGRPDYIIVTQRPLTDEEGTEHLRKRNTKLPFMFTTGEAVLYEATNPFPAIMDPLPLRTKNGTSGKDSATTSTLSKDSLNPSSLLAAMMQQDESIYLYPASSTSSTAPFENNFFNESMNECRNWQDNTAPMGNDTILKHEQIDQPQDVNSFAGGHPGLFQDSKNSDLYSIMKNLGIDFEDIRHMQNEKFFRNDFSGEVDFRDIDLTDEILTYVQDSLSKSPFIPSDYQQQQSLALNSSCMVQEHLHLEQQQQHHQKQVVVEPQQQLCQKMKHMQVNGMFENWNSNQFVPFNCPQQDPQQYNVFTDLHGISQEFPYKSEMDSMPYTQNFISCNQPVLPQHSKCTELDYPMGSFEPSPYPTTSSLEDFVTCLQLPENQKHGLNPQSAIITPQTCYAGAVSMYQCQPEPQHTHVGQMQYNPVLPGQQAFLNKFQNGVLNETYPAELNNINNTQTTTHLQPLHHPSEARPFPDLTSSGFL
Sequence of Retinoic acid receptor alpha (Homo sapiens) (P10276 whole entry, looked up): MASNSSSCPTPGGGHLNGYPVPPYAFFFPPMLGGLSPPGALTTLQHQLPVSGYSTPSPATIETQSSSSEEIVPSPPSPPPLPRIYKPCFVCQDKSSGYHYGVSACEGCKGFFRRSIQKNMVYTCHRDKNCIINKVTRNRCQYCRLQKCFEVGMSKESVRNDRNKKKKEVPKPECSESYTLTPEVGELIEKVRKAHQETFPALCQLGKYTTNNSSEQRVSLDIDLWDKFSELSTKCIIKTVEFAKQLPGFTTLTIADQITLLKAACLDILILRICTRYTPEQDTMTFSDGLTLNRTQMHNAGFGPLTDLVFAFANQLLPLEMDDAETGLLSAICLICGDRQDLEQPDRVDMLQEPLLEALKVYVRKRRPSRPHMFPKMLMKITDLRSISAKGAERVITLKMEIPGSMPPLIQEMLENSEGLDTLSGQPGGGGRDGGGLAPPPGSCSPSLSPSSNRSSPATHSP
Sequence of CCAAT/enhancer-binding protein beta (Homo sapiens) (P17676 whole entry, looked up): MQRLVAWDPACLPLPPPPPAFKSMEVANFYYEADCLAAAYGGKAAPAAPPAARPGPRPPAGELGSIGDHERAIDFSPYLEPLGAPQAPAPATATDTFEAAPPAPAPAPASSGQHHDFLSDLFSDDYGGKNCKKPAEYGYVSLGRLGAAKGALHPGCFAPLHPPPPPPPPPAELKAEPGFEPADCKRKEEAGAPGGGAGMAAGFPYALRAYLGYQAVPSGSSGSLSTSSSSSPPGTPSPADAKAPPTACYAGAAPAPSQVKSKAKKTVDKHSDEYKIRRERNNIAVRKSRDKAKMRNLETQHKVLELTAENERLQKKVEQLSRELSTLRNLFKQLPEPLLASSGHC
Sequence of Hepatocyte nuclear factor 3-beta (Homo sapiens) (Q9Y261 whole entry, looked up): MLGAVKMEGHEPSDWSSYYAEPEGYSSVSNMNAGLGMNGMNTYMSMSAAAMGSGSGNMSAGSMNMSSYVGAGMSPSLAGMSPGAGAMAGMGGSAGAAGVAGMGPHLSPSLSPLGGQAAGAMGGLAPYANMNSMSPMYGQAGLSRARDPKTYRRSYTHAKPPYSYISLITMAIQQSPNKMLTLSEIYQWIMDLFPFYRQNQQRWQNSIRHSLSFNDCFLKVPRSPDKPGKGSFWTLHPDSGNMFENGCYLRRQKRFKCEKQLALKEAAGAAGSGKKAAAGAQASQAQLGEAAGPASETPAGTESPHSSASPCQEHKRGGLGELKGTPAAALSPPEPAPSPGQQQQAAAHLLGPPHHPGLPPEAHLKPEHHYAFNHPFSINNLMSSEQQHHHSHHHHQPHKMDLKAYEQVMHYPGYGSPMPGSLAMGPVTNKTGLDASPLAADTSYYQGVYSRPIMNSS

OCC#CCO
not listed: [18] | [19] | [20]
inactive: all other assays above

O=CCc1ccccc1
not listed: [11] | [17] | [20]
inactive: all other assays above

Nc1ccc2cc(S(=O)(=O)O)cc(O)c2c1N=Nc1ccccc1C(F)(F)F
active: [5] 12.6 µM
not listed: [16] | [18] | [20]
inactive: all other assays above

Cc1[nH]c(=O)c(C#N)cc1-c1ccncc1
active: [3] 24.3 µM | [4] 26.6 µM
not listed: [10]
inactive: all other assays above

COCCc1ccc(OCC(O)CNC(C)C)cc1 (stereo not given)
not listed: [11] | [20]
inactive: all other assays above

CCCCCc1ccco1
active: [4] 101 µM | [6] 90.9 µM | [13] 108 µM
not listed: [10] | [17] | [20]
inactive: all other assays above

CC(O)C1CCCCC1 (stereo not given)
not listed: [10] | [20]
inactive: all other assays above

COS(=O)(=O)O
not listed: [10] | [11] | [20]
inactive: all other assays above

— PubChem BioAssay (EPA / NIEHS)
